Measurements: ChEMBL document CHEMBL1961873, “Compounds: GSK PKIS; Assays: Nanosyn kinase panel” (2012)

How the values were obtained:
[1] = target: T1, Inhibitor of nuclear factor kappa-B kinase subunit epsilon (Homo sapiens) (UniProt Q14164); details: at 1 µM;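 further: reported values are averaged percent inhibition figures against human IKKε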
T1 sequence (whole entry): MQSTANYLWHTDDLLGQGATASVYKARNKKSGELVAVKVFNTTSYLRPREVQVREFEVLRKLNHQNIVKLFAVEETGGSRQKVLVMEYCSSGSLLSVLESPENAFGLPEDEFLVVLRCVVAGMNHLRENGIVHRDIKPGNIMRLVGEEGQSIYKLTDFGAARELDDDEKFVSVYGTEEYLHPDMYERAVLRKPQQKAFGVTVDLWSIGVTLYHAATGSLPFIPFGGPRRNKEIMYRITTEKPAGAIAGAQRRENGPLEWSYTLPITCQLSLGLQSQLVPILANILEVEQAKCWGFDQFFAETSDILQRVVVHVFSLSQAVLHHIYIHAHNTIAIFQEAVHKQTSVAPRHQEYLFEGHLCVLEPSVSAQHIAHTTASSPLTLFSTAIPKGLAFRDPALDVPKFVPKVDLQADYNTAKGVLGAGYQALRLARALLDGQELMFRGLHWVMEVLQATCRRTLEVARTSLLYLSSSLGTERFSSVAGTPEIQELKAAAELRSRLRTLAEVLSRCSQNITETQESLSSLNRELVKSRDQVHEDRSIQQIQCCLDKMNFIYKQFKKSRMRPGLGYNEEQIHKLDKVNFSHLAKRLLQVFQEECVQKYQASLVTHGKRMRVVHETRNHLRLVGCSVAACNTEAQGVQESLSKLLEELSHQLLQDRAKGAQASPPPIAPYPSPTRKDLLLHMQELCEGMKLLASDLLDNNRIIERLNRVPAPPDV

[2] = target: T2, Serine/threonine-protein kinase Nek1 (Homo sapiens) (UniProt Q96PY6); details: at 0.1 µM
T2 sequence (whole entry): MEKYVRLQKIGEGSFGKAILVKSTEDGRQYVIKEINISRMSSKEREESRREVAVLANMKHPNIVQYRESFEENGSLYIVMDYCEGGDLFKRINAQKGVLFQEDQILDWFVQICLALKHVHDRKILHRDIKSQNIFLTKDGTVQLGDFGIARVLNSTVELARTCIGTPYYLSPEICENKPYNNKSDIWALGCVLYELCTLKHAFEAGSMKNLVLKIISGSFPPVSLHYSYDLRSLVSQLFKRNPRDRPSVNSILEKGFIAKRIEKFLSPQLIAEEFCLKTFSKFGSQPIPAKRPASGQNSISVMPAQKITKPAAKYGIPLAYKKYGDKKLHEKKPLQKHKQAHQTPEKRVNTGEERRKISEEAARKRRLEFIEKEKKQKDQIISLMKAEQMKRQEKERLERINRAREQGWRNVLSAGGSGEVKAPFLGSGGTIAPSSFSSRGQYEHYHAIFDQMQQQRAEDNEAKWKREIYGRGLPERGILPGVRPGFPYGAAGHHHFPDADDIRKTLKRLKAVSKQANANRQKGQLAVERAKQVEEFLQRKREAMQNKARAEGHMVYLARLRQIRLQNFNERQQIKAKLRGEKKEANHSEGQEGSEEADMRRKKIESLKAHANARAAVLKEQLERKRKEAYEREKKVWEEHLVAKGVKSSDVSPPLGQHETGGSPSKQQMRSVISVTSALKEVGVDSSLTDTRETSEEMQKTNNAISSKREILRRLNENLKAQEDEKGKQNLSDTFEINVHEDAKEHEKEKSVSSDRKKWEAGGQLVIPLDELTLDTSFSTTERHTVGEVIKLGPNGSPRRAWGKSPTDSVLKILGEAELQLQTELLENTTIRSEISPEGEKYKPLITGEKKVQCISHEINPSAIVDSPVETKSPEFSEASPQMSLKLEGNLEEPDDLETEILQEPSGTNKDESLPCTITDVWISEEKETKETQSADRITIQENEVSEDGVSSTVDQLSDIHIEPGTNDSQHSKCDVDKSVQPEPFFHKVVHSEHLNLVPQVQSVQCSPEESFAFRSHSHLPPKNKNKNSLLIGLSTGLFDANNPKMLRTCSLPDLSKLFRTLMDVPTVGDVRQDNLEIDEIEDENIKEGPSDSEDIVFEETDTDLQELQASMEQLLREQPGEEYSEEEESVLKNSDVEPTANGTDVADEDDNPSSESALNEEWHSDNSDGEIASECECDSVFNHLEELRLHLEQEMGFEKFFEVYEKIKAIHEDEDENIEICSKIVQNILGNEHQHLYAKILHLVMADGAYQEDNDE

[3] = target: T2, Serine/threonine-protein kinase Nek1 (Homo sapiens); details: at 1 µM
[4] = target: T3, Serine/threonine-protein kinase Nek2 (Homo sapiens) (UniProt P51955); details: at 0.1 µM
T3 sequence (whole entry): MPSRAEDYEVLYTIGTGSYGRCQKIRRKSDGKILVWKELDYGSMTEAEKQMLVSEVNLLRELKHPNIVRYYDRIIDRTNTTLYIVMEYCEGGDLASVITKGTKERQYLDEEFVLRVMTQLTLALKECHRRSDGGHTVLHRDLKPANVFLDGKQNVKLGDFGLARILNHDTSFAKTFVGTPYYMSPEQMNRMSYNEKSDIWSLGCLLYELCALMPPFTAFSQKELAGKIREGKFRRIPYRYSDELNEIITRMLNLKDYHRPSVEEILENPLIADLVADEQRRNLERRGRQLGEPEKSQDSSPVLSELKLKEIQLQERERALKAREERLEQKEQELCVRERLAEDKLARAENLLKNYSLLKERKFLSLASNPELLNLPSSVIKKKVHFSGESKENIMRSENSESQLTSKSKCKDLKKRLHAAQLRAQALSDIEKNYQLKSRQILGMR

[5] = target: T3, Serine/threonine-protein kinase Nek2 (Homo sapiens); details: at 1 µM
[6] = target: Serine/threonine-protein kinase Nek6 (Homo sapiens) (UniProt Q9HC98); details: at 0.1 µM
Sequence of Serine/threonine-protein kinase Nek6 (Homo sapiens) (Q9HC98 whole entry): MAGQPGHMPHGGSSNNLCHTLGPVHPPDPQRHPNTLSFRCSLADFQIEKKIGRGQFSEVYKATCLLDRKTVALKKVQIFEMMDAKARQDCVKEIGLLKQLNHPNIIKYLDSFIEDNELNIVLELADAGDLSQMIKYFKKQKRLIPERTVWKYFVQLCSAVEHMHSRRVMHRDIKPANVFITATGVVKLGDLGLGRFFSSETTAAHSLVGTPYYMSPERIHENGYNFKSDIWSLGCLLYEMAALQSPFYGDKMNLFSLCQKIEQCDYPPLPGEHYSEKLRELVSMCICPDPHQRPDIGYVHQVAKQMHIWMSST

[7] = target: Serine/threonine-protein kinase Nek6 (Homo sapiens) (UniProt Q9HC98); details: at 1 µM
[8] = target: Serine/threonine-protein kinase Nek7 (Homo sapiens) (UniProt Q8TDX7); details: at 0.1 µM
Sequence of Serine/threonine-protein kinase Nek7 (Homo sapiens) (Q8TDX7 whole entry, looked up): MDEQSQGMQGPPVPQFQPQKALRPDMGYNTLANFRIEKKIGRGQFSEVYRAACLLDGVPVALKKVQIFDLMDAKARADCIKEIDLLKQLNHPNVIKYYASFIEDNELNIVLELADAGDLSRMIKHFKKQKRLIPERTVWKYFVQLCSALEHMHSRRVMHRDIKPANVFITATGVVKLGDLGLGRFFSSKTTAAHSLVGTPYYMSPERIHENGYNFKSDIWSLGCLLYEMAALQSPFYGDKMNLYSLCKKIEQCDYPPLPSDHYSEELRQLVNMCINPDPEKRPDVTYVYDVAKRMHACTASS

[9] = target: Serine/threonine-protein kinase Nek7 (Homo sapiens) (UniProt Q8TDX7); details: at 1 µM
[10] = target: T4, Serine/threonine-protein kinase Nek9 (Homo sapiens) (UniProt Q8TD19); details: at 0.1 µM
T4 sequence (whole entry): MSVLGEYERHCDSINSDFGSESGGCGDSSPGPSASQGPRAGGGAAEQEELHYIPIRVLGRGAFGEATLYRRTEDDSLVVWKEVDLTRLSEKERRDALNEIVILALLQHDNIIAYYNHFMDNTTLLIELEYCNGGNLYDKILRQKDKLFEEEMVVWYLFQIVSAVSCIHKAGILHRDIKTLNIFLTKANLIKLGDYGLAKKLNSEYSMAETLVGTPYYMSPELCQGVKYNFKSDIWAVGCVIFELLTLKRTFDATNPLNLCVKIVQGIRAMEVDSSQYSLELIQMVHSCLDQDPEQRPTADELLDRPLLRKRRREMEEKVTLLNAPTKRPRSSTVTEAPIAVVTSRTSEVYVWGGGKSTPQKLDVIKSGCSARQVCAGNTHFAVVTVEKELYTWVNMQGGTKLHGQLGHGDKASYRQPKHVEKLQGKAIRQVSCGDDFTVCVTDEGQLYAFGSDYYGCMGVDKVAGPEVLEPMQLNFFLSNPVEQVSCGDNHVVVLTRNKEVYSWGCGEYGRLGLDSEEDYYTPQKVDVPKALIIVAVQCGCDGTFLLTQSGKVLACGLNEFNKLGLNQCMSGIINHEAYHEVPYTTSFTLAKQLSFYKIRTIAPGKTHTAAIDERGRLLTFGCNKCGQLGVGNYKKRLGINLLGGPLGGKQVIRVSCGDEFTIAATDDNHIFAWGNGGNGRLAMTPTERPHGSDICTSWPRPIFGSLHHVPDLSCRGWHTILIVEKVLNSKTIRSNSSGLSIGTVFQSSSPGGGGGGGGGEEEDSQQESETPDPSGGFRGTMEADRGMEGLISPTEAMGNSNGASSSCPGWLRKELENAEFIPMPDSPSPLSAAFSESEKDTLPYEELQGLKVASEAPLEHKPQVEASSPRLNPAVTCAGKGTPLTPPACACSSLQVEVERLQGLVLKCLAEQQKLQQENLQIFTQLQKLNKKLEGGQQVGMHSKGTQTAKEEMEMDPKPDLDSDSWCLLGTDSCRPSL

[11] = target: T4, Serine/threonine-protein kinase Nek9 (Homo sapiens); details: at 1 µM
[12] = target: Serine/threonine-protein kinase PLK1 (Homo sapiens) (UniProt P53350); details: at 0.1 µM
Sequence of Serine/threonine-protein kinase PLK1 (Homo sapiens) (P53350 whole entry): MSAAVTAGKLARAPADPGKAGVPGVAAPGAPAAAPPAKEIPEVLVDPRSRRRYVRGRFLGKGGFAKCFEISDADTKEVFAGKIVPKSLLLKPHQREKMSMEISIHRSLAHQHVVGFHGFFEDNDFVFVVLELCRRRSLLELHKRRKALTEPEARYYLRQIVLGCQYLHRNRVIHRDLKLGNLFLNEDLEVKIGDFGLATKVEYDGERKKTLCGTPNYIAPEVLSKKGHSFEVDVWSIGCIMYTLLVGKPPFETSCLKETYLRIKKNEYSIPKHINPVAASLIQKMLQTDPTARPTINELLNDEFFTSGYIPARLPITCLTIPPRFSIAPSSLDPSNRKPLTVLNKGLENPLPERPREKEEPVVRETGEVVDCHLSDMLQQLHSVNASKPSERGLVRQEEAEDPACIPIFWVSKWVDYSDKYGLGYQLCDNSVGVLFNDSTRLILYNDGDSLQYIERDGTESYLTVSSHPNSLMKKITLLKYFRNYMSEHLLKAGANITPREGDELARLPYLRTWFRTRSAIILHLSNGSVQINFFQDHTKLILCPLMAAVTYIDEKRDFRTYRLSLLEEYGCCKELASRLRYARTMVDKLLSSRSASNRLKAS

[13] = target: Serine/threonine-protein kinase PLK1 (Homo sapiens) (UniProt P53350); details: at 1 µM
[14] = target: T5, Dual specificity protein kinase TTK (Homo sapiens) (UniProt P33981); details: at 0.1 µM
T5 sequence (whole entry): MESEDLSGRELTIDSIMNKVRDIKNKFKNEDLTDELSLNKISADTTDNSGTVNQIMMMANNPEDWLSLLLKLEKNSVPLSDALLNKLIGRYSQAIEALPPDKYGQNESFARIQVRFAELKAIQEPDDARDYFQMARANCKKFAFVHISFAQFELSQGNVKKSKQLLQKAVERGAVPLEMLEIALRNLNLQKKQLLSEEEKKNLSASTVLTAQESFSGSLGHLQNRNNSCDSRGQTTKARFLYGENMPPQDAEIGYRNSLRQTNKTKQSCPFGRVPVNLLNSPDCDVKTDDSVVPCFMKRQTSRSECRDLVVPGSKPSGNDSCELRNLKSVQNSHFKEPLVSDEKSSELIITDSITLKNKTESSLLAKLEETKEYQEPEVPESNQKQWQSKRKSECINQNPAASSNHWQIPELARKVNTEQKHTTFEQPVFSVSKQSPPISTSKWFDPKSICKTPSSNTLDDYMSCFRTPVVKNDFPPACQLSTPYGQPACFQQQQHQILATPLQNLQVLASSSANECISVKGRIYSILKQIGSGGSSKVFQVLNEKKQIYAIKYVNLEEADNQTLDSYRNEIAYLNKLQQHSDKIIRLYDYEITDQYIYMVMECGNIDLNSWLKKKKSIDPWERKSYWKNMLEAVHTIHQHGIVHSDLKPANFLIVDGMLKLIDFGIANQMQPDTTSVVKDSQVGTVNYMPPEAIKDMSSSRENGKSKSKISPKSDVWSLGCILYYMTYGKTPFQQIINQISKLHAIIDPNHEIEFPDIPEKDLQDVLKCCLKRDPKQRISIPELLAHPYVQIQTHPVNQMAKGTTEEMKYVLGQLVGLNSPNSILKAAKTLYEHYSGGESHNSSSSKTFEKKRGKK

[15] = test system: T6, Receptor-type tyrosine-protein kinase FLT3 (Homo sapiens), P36888 [D835Y]; details: at 1 µM
T6 sequence (whole entry): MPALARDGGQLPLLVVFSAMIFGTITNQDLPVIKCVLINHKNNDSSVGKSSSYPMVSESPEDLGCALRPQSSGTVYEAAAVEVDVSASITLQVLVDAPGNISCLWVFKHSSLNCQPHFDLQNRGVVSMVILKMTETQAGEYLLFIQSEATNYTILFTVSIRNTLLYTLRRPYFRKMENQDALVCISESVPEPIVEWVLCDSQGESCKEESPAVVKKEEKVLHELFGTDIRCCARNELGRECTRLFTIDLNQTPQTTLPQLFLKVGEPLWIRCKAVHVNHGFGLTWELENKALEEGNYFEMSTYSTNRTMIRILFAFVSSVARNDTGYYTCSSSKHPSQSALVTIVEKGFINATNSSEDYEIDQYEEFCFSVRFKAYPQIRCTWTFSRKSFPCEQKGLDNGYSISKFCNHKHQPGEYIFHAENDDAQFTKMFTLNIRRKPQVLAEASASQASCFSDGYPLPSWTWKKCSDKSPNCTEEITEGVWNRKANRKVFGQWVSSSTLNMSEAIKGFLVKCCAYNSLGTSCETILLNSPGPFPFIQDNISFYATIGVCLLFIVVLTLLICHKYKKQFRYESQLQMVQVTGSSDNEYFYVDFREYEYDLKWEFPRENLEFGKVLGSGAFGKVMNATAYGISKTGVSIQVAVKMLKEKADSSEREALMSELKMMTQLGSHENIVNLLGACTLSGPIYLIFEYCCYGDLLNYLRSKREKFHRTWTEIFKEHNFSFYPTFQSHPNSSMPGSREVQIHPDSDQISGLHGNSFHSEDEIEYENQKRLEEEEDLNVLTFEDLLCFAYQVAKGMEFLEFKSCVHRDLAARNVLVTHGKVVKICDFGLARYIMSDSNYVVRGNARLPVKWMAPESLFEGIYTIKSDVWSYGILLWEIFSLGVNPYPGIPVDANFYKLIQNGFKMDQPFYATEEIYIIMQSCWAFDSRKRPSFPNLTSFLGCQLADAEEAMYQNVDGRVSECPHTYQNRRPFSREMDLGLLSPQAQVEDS

[16] = target: Vascular endothelial growth factor receptor 3 (Homo sapiens) (UniProt P35916); details: at 0.1 µM
Sequence of Vascular endothelial growth factor receptor 3 (Homo sapiens) (P35916 whole entry): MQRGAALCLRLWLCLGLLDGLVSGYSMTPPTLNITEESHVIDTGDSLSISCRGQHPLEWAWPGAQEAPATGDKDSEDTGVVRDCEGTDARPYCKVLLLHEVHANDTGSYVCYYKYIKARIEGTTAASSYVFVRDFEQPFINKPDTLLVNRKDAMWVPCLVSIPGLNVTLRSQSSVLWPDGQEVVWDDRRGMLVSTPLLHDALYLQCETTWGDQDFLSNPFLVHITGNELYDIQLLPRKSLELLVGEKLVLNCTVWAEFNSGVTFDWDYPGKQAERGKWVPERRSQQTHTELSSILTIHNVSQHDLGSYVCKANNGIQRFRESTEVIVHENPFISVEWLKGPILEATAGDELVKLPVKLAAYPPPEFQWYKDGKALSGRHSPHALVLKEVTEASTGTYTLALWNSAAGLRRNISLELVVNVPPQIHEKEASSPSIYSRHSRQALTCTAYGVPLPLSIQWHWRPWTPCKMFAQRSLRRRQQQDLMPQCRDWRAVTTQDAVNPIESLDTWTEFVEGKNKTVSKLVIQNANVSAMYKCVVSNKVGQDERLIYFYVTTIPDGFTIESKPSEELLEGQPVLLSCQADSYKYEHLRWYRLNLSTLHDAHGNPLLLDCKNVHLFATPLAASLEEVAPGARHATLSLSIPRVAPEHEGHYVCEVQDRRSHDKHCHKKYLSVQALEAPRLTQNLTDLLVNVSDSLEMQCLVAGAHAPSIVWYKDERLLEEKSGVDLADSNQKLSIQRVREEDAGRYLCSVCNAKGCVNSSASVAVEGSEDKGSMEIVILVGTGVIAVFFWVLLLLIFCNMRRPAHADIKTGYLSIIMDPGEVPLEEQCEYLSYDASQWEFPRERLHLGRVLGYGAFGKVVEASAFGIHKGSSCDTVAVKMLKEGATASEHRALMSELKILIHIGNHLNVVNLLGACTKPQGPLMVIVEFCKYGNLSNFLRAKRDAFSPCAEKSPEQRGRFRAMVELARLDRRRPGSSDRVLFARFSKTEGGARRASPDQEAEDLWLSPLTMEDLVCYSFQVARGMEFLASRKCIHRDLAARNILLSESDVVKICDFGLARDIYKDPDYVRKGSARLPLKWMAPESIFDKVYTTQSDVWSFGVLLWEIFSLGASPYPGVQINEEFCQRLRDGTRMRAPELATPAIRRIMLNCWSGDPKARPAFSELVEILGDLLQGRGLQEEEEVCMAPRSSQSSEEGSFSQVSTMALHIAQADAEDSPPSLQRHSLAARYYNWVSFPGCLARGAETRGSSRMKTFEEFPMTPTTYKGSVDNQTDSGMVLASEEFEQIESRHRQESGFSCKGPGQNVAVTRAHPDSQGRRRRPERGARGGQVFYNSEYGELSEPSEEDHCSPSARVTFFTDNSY

[17] = target: Vascular endothelial growth factor receptor 3 (Homo sapiens) (UniProt P35916); details: at 1 µM
[18] = target: Macrophage colony-stimulating factor 1 receptor (Homo sapiens) (UniProt P07333); details: at 0.1 µM
Sequence of Macrophage colony-stimulating factor 1 receptor (Homo sapiens) (P07333 whole entry): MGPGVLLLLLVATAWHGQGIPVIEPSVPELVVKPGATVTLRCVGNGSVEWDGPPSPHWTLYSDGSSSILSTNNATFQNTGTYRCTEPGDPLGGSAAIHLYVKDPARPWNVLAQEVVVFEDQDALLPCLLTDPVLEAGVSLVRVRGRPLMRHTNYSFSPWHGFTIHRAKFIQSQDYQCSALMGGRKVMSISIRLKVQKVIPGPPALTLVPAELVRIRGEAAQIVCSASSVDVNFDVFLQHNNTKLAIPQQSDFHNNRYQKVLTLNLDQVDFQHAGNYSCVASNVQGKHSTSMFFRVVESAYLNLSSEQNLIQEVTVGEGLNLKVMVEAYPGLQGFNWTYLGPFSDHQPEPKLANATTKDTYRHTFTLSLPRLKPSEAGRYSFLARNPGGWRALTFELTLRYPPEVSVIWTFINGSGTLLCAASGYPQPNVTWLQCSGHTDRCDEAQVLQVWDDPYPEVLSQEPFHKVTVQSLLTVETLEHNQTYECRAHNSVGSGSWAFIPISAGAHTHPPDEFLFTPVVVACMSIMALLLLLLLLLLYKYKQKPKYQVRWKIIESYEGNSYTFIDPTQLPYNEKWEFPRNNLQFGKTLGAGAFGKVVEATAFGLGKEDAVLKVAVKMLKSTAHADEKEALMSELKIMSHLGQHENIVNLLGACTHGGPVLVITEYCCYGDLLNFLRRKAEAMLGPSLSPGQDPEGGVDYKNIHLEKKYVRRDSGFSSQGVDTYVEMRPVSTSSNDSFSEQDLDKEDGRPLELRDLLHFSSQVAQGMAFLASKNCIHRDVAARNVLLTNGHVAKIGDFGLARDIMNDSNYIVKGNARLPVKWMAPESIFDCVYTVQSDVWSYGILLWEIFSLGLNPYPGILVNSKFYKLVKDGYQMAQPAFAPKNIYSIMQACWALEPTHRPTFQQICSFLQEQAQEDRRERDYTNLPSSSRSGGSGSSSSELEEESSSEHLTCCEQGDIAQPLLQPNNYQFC

[19] = target: Macrophage colony-stimulating factor 1 receptor (Homo sapiens) (UniProt P07333); details: at 1 µM
[20] = target: Tyrosine-protein kinase Fyn (Homo sapiens) (UniProt P06241); details: at 0.1 µM
Sequence of Tyrosine-protein kinase Fyn (Homo sapiens) (P06241 2-537 limits assumed): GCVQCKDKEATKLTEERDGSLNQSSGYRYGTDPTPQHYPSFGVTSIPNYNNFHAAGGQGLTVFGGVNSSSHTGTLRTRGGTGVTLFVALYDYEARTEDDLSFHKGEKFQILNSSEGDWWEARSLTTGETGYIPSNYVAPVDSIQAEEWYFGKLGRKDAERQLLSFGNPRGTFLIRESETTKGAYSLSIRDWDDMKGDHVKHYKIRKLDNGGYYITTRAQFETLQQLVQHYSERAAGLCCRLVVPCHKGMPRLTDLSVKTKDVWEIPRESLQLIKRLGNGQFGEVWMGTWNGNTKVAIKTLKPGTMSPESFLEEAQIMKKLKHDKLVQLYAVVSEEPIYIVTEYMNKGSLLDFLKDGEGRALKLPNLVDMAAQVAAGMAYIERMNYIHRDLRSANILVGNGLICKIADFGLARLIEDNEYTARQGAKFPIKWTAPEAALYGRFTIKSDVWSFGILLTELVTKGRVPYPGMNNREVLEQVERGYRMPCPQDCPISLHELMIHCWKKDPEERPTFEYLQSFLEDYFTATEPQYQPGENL

| SMILES | inhibition [1] | inhibition [2] | inhibition [3] | inhibition [4] | inhibition [5] | inhibition [6] | inhibition [7] | inhibition [8] | inhibition [9] | inhibition [10] | inhibition [11] | inhibition [12] | inhibition [13] | inhibition [14] | inhibition [15] | inhibition [16] | inhibition [17] | inhibition [18] | inhibition [19] | inhibition [20] |
| --- | --- | --- | --- | --- | --- | --- | --- | --- | --- | --- | --- | --- | --- | --- | --- | --- | --- | --- | --- | --- |
| COc1ccc(CNC(=O)c2ccc(-c3cc(-c4nnc(C)o4)ccc3C)cc2)cc1 | 3.56% | 3.38% | 1.51% | 1.12% | 3.44% | -0.69% | 4.26% | 1.72% | -1.14% | 1.2% | 6.3% | 2.95% | 1.61% | 1.98% | -2.55% | -1.03% | -1.53% | 1.47% | 0.46% | 0.71% |
| CS(=O)(=O)CCNCc1ccc(-c2ccc3ncnc(Nc4ccc(OCc5ccccc5)c(C(F)(F)F)c4)c3c2)o1 | 5.28% | 1.71% | 1.9% | 4.27% | 5.33% | 0.91% | -0.61% | 2.28% | 4.17% | 7.54% | 7.1% | 3.58% | 1.98% | 9.3% | -2.7% | 1.59% | 1.31% | -3.68% | 1.56% | 1.63% |
